The results in this text go back to PubChem BioAssay (NCATS).

Assay [1] concerns Zika virus NS2B-NS3 protease (linked construct). Nature of the assay: Primary screen NINDS Rhodamine qHTS for Zika virus inhibitors (AID 1347160). Further: nearly all actives have a fitted effect of over 55% in size. Further: potency means the concentration at half of the fitted maximal effect. A digest of the protocol: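 Percent inhibition, normalized to uninhibited and enzyme-free controls, is fitted to a 4-parameter Hill equation. Fluorescence change comes from a 15-min cleavage of 1.5 microM bis-peptide Rhodamine110 substrate by 25 nM linked NS2B-NS3 at room temperature.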
A general note: qHTS replaces the single test concentration by a dilution series.

Assay [2] in a line: HPAF-II Cancer Cell Toxicity qHTS against the NCATS CANVASS Library (AID 1347346). Further: nearly all actives have a fitted effect of over 55% in size. Further: potency means the concentration at half of the fitted maximal effect. The method, boiled down:
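HPAF-II cells at 1000 cells/well were treated with an 11-point concentration series for 72 hours at 37 degrees C. Viability read by CellTiter-Glo luminescence.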

A short description of assay [3]: OV-SAHO Cancer Cell Toxicity qHTS against the NCATS CANVASS Library (AID 1347348). Further: nearly all actives have a fitted effect of over 55% in size. Further: potency means the concentration at half of the fitted maximal effect. The method, boiled down: (§1)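 Per well, 1000 cells; exposure 72 h with compound at 11 final concentrations; readout CellTiter-Glo luminescence.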
Assay [4] can be described thus: U-118MG Cancer Cell Toxicity qHTS against the NCATS CANVASS Library (AID 1347351). Further: potency means the concentration at half of the fitted maximal effect. A digest of the protocol:
as §1

Assay [5] in a line: HPAF-II 12hr Apoptosis Induction qHTS against the NCATS CANVASS Library (AID 1347358). Further: potency means the concentration at half of the fitted maximal effect. A digest of the protocol: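 HPAF-II cells, 500/well in DMEM + 10% FBS, exposed 12 hours at 37 degrees C to compound (11-point). Caspase-Glo 3/7 added for 15 min at room temperature; luminescence reflects caspase-3/7 activity.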
Assay [6] in a line: HPAF-II 18hr Apoptosis Induction qHTS against the NCATS CANVASS Library (AID 1347360). Further: potency means the concentration at half of the fitted maximal effect. A digest of the protocol: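 HPAF-II cells (500/well, DMEM + 10% FBS) were exposed to compounds for 18 hours at 37 degrees C. Caspase-3/7 activity was then read by Caspase-Glo 3/7 luminescence after 15 min at room temperature.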
Assay [7] in a line: HEK293 12hr Apoptosis Induction qHTS against the NCATS CANVASS Library (AID 1347361). Further: potency means the concentration at half of the fitted maximal effect. A digest of the protocol:
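Read-out: Caspase-Glo 3/7 luminescence (DEVD substrate), 15 min RT. Preceded by 12 h compound exposure of HEK293, 500 cells/well, 11-pt qHTS titration; doxorubicin titration as control.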

The target in assay [8] is Luciferin 4-monooxygenase (Photinus pyralis) (UniProt P08659). Nature of the assay: Firefly luciferase counterscreen qHTS: Assay Interference Panel against the NCATS CANVASS Library (AID 1347363). Further: series mostly up to about 57 µM. The method, boiled down:
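Purified P. pyralis luciferase was added to compounds (11-point series) preincubated 15 min at room temperature with substrate containing 0.013 mM D-luciferin and 0.013 mM ATP; luminescence was read after 5 min.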
For orientation: The purpose of a counterscreen is to sort out artefacts and off-target activity.

A short description of assay [9]: MCF7 Cancer Cell Toxicity qHTS against the NCATS CANVASS Library (AID 1347369). Further: potency means the concentration at half of the fitted maximal effect. A digest of the protocol:
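MCF7, 500 cells/well; cpds 11-pt qHTS; 72 hr, 37C/5% CO2; CellTiterGlo ATP luminescence.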

A short description of assay [10]: qHTS for ATAD5 Antagonist screened against the NCATS CANVASS Library (AID 1347370). Further: nearly all actives have a fitted effect of over 65% in size. Further: potency means the concentration at half of the fitted maximal effect. A digest of the protocol:
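HEK293T cells with stably integrated ATAD5-luciferase reporter, 2000/well, 5 h attachment; compounds plus 10 µM 5-fluorouridine, 16 h at 37 °C. Luciferase luminescence read, with CellTiter-Fluor viability read first.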

Assay [11] can be described thus: J3T Cancer Cell Toxicity qHTS against the NCATS CANVASS Library (AID 1347371). Further: potency means the concentration at half of the fitted maximal effect. A digest of the protocol:
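J3T dog glioma cells, 500 per well, treated 72 h at 37C with compounds (11-point qHTS); viability from ATP content by CellTiterGlo luminescence; bortezomib titration as control.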

The target of assay [12] is Nuclear receptor subfamily 1 group I member 3 (Homo sapiens) (UniProt Q14994). Description: qHTS for Constitutive Androstane Receptor (CAR) Antagonist screened against the NCATS CANVASS Library (AID 1347372). Further: potency means the concentration at half of the fitted maximal effect. The method, boiled down:
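HepG2 cells stably carrying hCAR and a CYP2B6-2.2kb luciferase reporter were exposed to compounds plus 50 nM CITCO for 24hr at 37C. CAR activity was read by ONE-Glo luminescence, with viability measured first by CellTiter-Fluor.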

Assay [13] in a line: 10-beta competent E. coli microbial cell viability qHTS against the NCATS CANVASS Library (AID 1347376). Further: series mostly up to about 46 µM. A digest of the protocol: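 10-beta competent E. coli (0.2 OD) were exposed overnight at 37C to compounds in an 11-point series. Viability was read as ATP-dependent BacTiter-Glo luminescence after 20 min at room temperature.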
Assay [14] in a line: qHTS for Inflammasome Signaling Inhibitors: IL-1-beta AlphaLISA screen against the NCATS CANVASS Library (AID 1347379).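 Further: human THP-1 cells primed with LPS then triggered with ATP.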 A digest of the protocol: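 THP-1 cells pretreated 1 hr with compound (up to 57.5 uM final), then stimulated with LPS (250 ng/mL final) and ATP (1.25 mM final). Secreted IL-1B measured by AlphaLISA after 16 hr; glyburide as positive control.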
The nature of assay [15]: Inflammasome Signaling qHTS Counterscreen: IL-1-beta AlphaLISA counterscreen against the NCATS CANVASS Library (AID 1347381).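 Further: cell-free check with purified IL-1β in medium and no THP-1 cells; series mostly up to about 57 µM.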 A digest of the protocol:
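Cell-free interference check: compounds added to medium spiked with 4 pg purified IL-1β. Anti-IL-1β acceptor beads (6 ug/mL) with 0.6 nM biotinylated antibody added for 1 h at RT, then streptavidin donor beads (24 ug/mL) for 30 min in the dark. AlphaLISA read at 680/615 nm.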

Assay [16] in a line: COV-362 Cancer Cell Toxicity qHTS against the NCATS CANVASS Library (AID 1347352). Further: potency means the concentration at half of the fitted maximal effect. A digest of the protocol:
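Cells at 1000/well were given compound 4 h after plating in an 11-point series. Viability was read by CellTiter-Glo luminescence after 72 h at 37 degrees C.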

Assay [17] is described as follows: HEK293 18hr Apoptosis Induction qHTS against the NCATS CANVASS Library (AID 1347357). Further: potency means the concentration at half of the fitted maximal effect. A digest of the protocol:
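HEK293 cells (500 per well, DMEM with 10% FBS) were treated with natural products, incubated 18 hours at 37 degrees C, then caspase-3/7 activity was read by Caspase-Glo luminescence after 15 min at room temperature.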

Assay [18] is described as follows: Cytotoxicity qHTS for assessment of Hepg2 cells membrane integrity screened against the NCATS CANVASS Library (AID 1347387). A digest of the protocol:
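HepG2 cells (2000/well) attached overnight, then exposed 5 hr at 37C to compounds in an 11-point series (0.59 nM - 46 uM final). LDH release from damaged membranes read fluorometrically (CytoTox-ONE; 560/590 nm) after 10 min at room temperature.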

Assay [19] is described as follows: HEK293 24hr Apoptosis Induction qHTS against the NCATS CANVASS Library (AID 1347359). Further: potency means the concentration at half of the fitted maximal effect. A digest of the protocol: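 HEK293 cells (500/well, DMEM + 10% FBS) were exposed to compounds in an 11-point series for 24 hours at 37 degrees C, then caspase-3/7 activity was read by Caspase-Glo DEVD luciferase luminescence after 15 min.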
A short description of assay [20]: Vero-766 cells viability qHTS against the NCATS CANVASS Library: Counterscreen for Zika virus inhibition assay (AID 1347394). Further: nearly all actives have a fitted effect of over 60% in size. Further: potency means the concentration at half of the fitted maximal effect. The method, boiled down:
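Uninfected Vero 766 (African green monkey) cells, 1000/well, attached overnight, then exposed 72 h at 37C to compounds (11-point qHTS). Viability read by CellTiter-Glo luminescence; media-only wells served as 100% inhibition.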

Inconclusive results are not listed. Activity calls are given as the source filed them. The call rests on the fitted dose curve; in most records, active means well fitted curve in the direction sought with a large enough effect; inconclusive means small, poorly fitted or top-dose-only effect, or another doubt; inactive means no such curve, though single readings can be large; an effect the other way counts as inactive or inconclusive.

Sequence of Luciferin 4-monooxygenase (Photinus pyralis) (P08659 whole entry, looked up): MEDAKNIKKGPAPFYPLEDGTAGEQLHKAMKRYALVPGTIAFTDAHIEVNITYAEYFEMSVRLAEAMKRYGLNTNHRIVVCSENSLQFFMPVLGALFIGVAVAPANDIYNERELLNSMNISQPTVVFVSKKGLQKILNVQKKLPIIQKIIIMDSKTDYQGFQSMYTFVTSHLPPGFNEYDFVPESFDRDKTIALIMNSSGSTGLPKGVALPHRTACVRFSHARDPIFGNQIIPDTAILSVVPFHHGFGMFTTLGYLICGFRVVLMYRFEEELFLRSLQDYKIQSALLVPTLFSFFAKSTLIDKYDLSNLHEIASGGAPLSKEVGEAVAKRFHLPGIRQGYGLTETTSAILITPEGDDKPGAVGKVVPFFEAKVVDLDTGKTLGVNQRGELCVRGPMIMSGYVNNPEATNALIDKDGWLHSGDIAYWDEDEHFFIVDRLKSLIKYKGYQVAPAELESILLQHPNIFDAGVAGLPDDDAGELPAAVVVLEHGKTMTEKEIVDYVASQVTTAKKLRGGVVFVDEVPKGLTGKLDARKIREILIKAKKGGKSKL
Sequence of Nuclear receptor subfamily 1 group I member 3 (Homo sapiens) (Q14994 whole entry, looked up): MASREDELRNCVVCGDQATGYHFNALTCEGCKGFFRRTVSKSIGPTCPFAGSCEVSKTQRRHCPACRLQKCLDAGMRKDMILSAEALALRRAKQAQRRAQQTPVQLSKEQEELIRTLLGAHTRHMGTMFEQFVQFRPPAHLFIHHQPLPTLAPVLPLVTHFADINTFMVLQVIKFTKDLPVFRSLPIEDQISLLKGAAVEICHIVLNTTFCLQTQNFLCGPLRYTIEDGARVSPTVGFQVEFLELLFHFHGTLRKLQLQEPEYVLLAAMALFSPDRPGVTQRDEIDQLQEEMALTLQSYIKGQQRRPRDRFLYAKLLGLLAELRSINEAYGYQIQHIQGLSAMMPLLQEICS

Take `CC1=CC2=C[C@H](C)C[C@@]23OC(=C(C)C3=O)CC(C)(C)/C=C/C1=O`: the Potency in assay [1] was 55.3 µM (active); in [2], 0.668 µM (active); in assay [3], 2.11 µM (active); in assay [4] it was 0.749 µM (active); in assay [7], 0.935 µM (active); in assay [9] it was 1.65 µM (active). In addition, the Potency was 0.933 µM (active) in [10], 0.935 µM (active) in [11] and 1.09 µM (active) in assay [14]. In addition, the Potency entry in assay [5], in [6], in assay [8] and in assay [12] was “inactive” in each case. In addition, the outcome in assay [13] and in [15] was inactive.

Take `C=C(C)C(=O)O[C@H]1C[C@H](C)[C@@H](OC(C)=O)CC[C@@]2(C)O[C@@H]2[C@H]2OC(=O)C(COC(C)=O)=C12`: the Potency in assay [1] is 31.1 µM (active); in assay [2] it was 11.9 µM (active); in [3], 2.36 µM (active); in assay [17], 9.35 µM (active); in assay [7], 9.35 µM (active); in assay [9], 23.4 µM (active). In addition, the Potency in assay [10] is 16.6 µM (active); in [11], 6.62 µM (active); in [14] it was 9.68 µM (active). Besides, the Potency result in assay [16] and in assay [8] was “inactive” throughout. For the same compound, the result in assay [13], in assay [15] and in assay [18] was inactive.

`CN1CC[C@]2(c3cccc4c3N[C@@H]3N(C)CC[C@]43[C@@]34CCN(C)[C@@H]3Nc3c([C@]56CCN(C)[C@H]5Nc5ccccc56)cccc34)c3ccccc3N[C@H]12`: the Potency result in assay [1], in assay [17], in [19], in assay [6], in [7] and in assay [8] was “inactive” in each case. The Potency is 8.41 µM (active) in [2]; 3.75 µM (active) in assay [3]; 6.68 µM (active) in [4]; 5.94 µM (active) in assay [16]; 2.34 µM (active) in assay [9]; 9.33 µM (active) in assay [10]. For the same compound, the Potency is 2.64 µM (active) in assay [11], 26.3 µM (active) in assay [12], 24.3 µM (active) in assay [14] and 20.9 µM (active) in assay [20].

In the case of `O=C(O)[C@@]12COC3(O)C1CCN1CC[C@H]3[C@@H]1c1c2[nH]c2ccccc12`, the Potency entry in assay [1], in assay [2], in assay [3], in [4], in assay [16] and in assay [17] was “inactive” each time. The Potency result in assay [5], in assay [19], in assay [6], in [7], in assay [8] and in assay [9] was “inactive” each time. For the same compound, the Potency result in assay [10], in [11], in [12], in assay [14] and in [20] was “inactive” each time. In addition, the compound was classed as inactive in [13], in assay [15] and in assay [18].

Consider `CN1C(=O)[C@]23SS[C@@]1(C)C(=O)N2[C@H]1Nc2ccccc2[C@]1(c1c[nH]c2ccccc12)[C@@H]3O`, for which the Potency was 49.3 µM (active) in [1]; 0.841 µM (active) in assay [2]; 0.838 µM (active) in assay [3]; 0.941 µM (active) in assay [16]; 8.33 µM (active) in [17]; 0.59 µM (active) in [5]. Further, the Potency is 5.26 µM (active) in assay [19]; 0.469 µM (active) in assay [6]; 5.26 µM (active) in [7]; 3.7 µM (active) in [9]; 4.67 µM (active) in assay [10]; 1.66 µM (active) in assay [11]. The Potency in assay [12] is 10.5 µM (active); in assay [14], 1.53 µM (active); in assay [20], 6.6 µM (active). Also, in assay [8], the Potency entry is “inactive”. Further, the result in [13], in assay [15] and in assay [18] was inactive.
